From PubChem BioAssay come the findings set out here.

Values joined by “and” are separate entries in the source; they are usually repeats but may differ in a detail not shown here. Equal entries are not always repeated. Active and inactive are the calls of the source.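 The calls were made as follows, unless noted: active = inhibition at or above 50% relative to wild type and mutant plate controls; inactive = inhibition below 50%.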

Assay [1] can be described thus: inhibitors of TNFa-induced NFkB p65 translocation, primary screen, imaging, HUVEC, MLSMR starter and 10KST1 sets (AID 438;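 active = inhibition above 20% together with a positive visual image hit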;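 also: compound added about 3h40 before a 20 min TNFalpha stimulation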;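 as to inhibition: signal is the nuclear over cytoplasmic p65 intensity ratio per well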). The note with it: HUVEC TNFa-induced p65 nuclear translocation; cell count: measured here: nuclei count (cytotoxicity indicator), at 2.08 µM; inhibition: at 2 µM, stronger effect = higher value, 0% TNFa-plus-vehicle, 100% no-TNFa wells.
Assay [2] can be described thus: reduction of polyQ htt aggregates in cells – imaging, exon1htt(103Q)mCFP cells, high-content imaging, primary screen (AID 483;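 active = visual image review flags a hit and inhibition of aggregation exceeds 20%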;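 also: compound exposure lasted 3 days before fixation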;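 as to nuclei count: percent of the per-plate median nuclei count of sample wells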). The note with it: exon1htt(103Q)mCFP cell line, aggregate imaging, at 2 µM; inhibition of aggregation: stronger effect = higher value; nuclei count: measured here: cell count, toxicity.
The nature of assay [3]: endothelial E-selectin expression blockers – imaging, HUVEC, immunofluorescence, MLSMR starter and 10KST1 sets, primary screen (AID 487;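 active = visually confirmed hit in the image check and inhibition above 20%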;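 as to inhibition: signal is fraction of cell area covered by stained E-selectin grains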;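 as to nuclei count: 100% = median nuclei count of all wells on the same plate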). As to conditions: HUVEC TNFalpha-induced E-selectin immunofluorescence imaging, at 2 µM; inhibition: stronger effect = higher value; nuclei count: measured here: cell number, toxicity.
Assay [4] in a line: Primary imaging screen for DUSP6 inhibitors that restore phospho-Erk in transfected HeLa cells, chemical complementation (AID 609;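 active = compounds giving at least 50% inhibition in the cell-based MKP-3 phosphatase rescue imaging test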;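 as to inhibition: phospho-Erk level distribution per well compared with pooled transfected vehicle control wells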). The note with it: HeLa MKP-3 transfected, phospho-Erk imaging KS statistic, at 10 µM, cells stimulated with TPA for 15 min.
The target in assay [5] is Dual specificity protein phosphatase 6 (Homo sapiens) (UniProt Q16828). The assay is described as above. The note with it: HeLa MKP-3 transfected, phospho-Erk imaging KS statistic; at 10 µM; stronger effect = higher value; cells stimulated with TPA for 15 min.
Dual specificity protein phosphatase 6 (Homo sapiens), sequence (Q16828 whole entry, looked up): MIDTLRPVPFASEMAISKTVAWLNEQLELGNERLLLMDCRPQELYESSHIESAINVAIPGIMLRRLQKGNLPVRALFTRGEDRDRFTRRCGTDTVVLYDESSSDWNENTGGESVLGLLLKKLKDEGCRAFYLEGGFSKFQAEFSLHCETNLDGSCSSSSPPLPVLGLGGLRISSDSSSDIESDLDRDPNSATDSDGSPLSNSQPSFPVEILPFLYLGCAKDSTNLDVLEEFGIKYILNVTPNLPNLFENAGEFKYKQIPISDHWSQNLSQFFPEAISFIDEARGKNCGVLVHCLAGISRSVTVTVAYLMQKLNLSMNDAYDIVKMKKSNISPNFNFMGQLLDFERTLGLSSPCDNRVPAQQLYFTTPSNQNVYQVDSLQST
In assay [6] the target is Voltage-gated potassium channel subunit beta-2 (Rattus norvegicus) (UniProt P62483). Nature of the assay: inhibitors of rat Kvbeta2 reductase activity – biochemical, NADPH fluorescence, primary screen (AID 622;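 active = fluorescence slope higher than the sample average by over 3 SD, cut at about -0.22 in these data, passing the limit was not always enough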;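 also: slope of raw intensity against log time taken from 70 to 1610 s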). The note with it: recombinant KvBeta, 4-cyanobenzaldehyde reduction, at 10 µM, stronger effect = higher value.
Voltage-gated potassium channel subunit beta-2 (Rattus norvegicus), sequence (P62483 whole entry, looked up): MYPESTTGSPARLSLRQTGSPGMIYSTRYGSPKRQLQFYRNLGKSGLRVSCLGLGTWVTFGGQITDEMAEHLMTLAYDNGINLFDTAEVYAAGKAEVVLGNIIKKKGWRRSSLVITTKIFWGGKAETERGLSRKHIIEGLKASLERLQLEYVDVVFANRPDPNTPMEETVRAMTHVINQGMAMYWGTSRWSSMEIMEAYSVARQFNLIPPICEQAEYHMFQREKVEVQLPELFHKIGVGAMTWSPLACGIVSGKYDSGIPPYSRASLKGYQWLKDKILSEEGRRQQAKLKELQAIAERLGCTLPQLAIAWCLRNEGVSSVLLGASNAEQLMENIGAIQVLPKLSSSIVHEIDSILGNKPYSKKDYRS
Assay [7] has the same target. Put plainly: enhancers of rat Kvbeta2 NADPH turnover – biochemical, NADPH fluorescence, primary screen (AID 623;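 active = NADPH fluorescence slope more negative than the mean of all samples by about 3 SD, 99.7% confidence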;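 also: fluorescence intensity change per second fitted from 20 to 320 s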). The note with it: Recombinant KvBeta, NADPH fluorescence decrease slope, 10 min; at 10 µM; stronger effect = lower value.
The target of assay [8] is Alpha-2C adrenergic receptor (Homo sapiens) (UniProt P18825). Nature of the assay: compounds altering alpha2C-coupled GIRK flux – cell-based, HEK293 alpha2C/GIRK1/2, thallium flux, primary screen (AID 624;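 active = fluorescence slope after compound addition differing from the mean of all screened samples at 99.7% confidence, in either direction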;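 also: slope of fluorescence ratio to pre-addition baseline per second over 15 to 24 s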). As to conditions: thallium flux BTC fluorescence, at 10 µM, actives lie on both sides.
Alpha-2C adrenergic receptor (Homo sapiens), sequence (P18825 whole entry, looked up): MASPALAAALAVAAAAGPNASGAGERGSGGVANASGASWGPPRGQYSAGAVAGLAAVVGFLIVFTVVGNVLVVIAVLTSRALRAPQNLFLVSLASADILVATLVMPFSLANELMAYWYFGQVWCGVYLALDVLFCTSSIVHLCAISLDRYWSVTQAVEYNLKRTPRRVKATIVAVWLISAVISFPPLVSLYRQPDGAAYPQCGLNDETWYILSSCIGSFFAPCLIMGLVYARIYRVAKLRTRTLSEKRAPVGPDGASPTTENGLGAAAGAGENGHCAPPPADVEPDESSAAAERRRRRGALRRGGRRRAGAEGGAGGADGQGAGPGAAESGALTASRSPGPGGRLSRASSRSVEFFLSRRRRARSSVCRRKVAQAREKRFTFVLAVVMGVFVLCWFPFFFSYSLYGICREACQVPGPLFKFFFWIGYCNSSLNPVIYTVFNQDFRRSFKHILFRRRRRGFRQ
Assay [9] in a line: inhibitors of larval lipid processing in zebrafish, primary screen, whole organism, PED6 fluorescence, gall bladder and intestine (AID 686;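 active = a full or partial loss of lipid-probe fluorescence in the fish gall bladder, intestine or both, judged by eye; inactive = no fluorescence loss, or compound toxic to the fish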;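 also: larvae 5 to 7 days old with five fish per well; signal comes from phospholipase A2 cleavage of quenched PED6 carried via bile; overnight exposure to compound and PED6 before scoring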). As to conditions: Zebrafish larvae PED6 lipid processing, fluorescence scoring; screened at 20 µM (by protocol).
Assay [10] in a line: loss of swimming-algae plug formation – whole organism, Chlamydomonas reinhardtii, WT vs cilia-less mutant, absorbance, 96-well, primary screen (AID 463189).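 Also: 0% = wild type cc124 cells in DMSO and 100% = ciliumless bld1 mutant cells.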 The note with it: Chlamydomonas reinhardtii gravitaxis, OD600 absorbance, 2 days; at 10 µM; stronger effect = higher value.
Assay [11] in a line: blockers of RIG-like receptor reporter activation – cell-based, Sendai virus stimulus, luciferase, 10K MLSCN set, TLR/RLR signaling modifier project, primary screen (AID 602276;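 active = inhibition at or above 50% at 10 µM; inactive = inhibition below 50%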;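 also: firefly luciferase from ISG56 promoter only with Renilla not read in this screen; 0% = Sendai virus plus DMSO and 100% = medium plus DMSO without virus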). The note with it: HEK293 RL24 IRF3 luciferase reporter, at 10 µM, stronger effect = higher value.
Assay [12] is described as follows: TLR3 IRF3 reporter activation blockers – cell-based, poly I:C stimulus, luciferase, 10K MLSCN set, primary screen (AID 602277;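 active = inhibition of the reporter signal at or above 50%; inactive = inhibition below 50%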). The note with it: HEK293-TLR3 RL24 IRF3 luciferase reporter, at 10 µM, stronger effect = higher value.
Where [13] appears, read: measured here: cell density z-score.
Where [14] appears, read: measured here: nuclear c-Myc green intensity z-score.
The mark [15] stands for this setting: measured here: nuclear pErk red intensity z-score, stronger effect = higher value.

As for `CC(=O)OCC(=O)[C@H]1CC[C@H]2[C@@H]3CC=C4C[C@@H](O)CC[C@]4(C)[C@H]3CC[C@]12C`, the cell count in assay [1] came to 586. In addition, the inhibition in assay [1] was -9.5% (inactive); in assay [3] it was -22.1% (inactive); in [5] it was 17.3% (inactive); in assay [10] it was 35% (inactive); in [11] it was 9.44% (inactive); in assay [12], 25.1% (inactive). Also, in assay [2], the inhibition of aggregation is 16.5% (inactive). In addition, the nuclei count in assay [2] was found to be 99.7%; in assay [3], 128%. In addition, the z-score in assay [4] (setting [13]) is 0.459; in assay [4] (setting [14]) it was 0.562; in [4] (setting [15]) it was -0.353. Moreover, the fluorescence slope in assay [6] is -0.45 (inactive). In addition, the NADPH fluorescence slope in [7] was -6.8e-05 (inactive). Also, the slope in assay [8] was 0.00533 (inactive). In addition, in [9], the molecule was classed as inactive.
For the molecule `COc1ccc(C2CNC(=O)C2)cc1OC1CCCC1` (stereo not given), the cell count in assay [1] was determined as 595. The inhibition was -1.7% (inactive) in assay [1]; -59.8% (inactive) in [3]; 3.45% (inactive) in assay [5]; 0.165% (inactive) and 12.7% (inactive) in assay [10]; 15.5% (inactive) in assay [11]; 0.301% (inactive) in [12]. For the same molecule, in [2], the inhibition of aggregation is -10.3% (inactive). The nuclei count worked out at 97.8% in [2] and 124% in assay [3]. The z-score was -1.08 in [4] (setting [13]), -0.0715 in assay [4] (setting [14]) and 0.178 in assay [4] (setting [15]). Moreover, the fluorescence slope in [6] is -0.507 (inactive). The NADPH fluorescence slope in [7] is -0.000115 (inactive). Moreover, the slope in assay [8] is 0.00579 (inactive). Moreover, the molecule was classed as inactive in [9].
In the case of `CC1(C)Cc2c(sc3c2C2=NCCN2C=N3)CS1`, in [1], the cell count stood at 632. Also, the inhibition in assay [1] was -2.6% (inactive); in assay [3], -26.4% (inactive); in assay [5] it was 11.3% (inactive); in assay [10], -8.31% (inactive); in assay [11], 0.61% (inactive); in assay [12], 4.84% (inactive). In [2], the inhibition of aggregation was -1.3% (inactive). Besides, the nuclei count in [2] was 109%; in [3], 138%. Besides, the z-score in assay [4] (setting [13]) was 1.38; in assay [4] (setting [14]), 0.227; in [4] (setting [15]) it was -1.08. Also, the fluorescence slope in [6] is -0.487 (inactive). Besides, the NADPH fluorescence slope in assay [7] was -0.000119 (inactive). In addition, the slope in [8] was 0.00445 (inactive). In addition, in assay [9], the molecule was classed as inactive.
Turning to `OCC(O)CN1CCN(c2ccccc2)CC1` (stereo not given), the cell count in assay [1] turned out to be 605. Moreover, the inhibition in [1] is -6.5% (inactive); in [3], -69.1% (inactive); in assay [5], 25.1% (inactive); in assay [10], 19.7% (inactive); in [11], 17.9% (inactive); in assay [12], 40.8% (inactive). Moreover, the inhibition of aggregation in [2] was -0.5% (inactive). Also, the nuclei count stood at 108% in assay [2] and 122% in assay [3]. In addition, the z-score in assay [4] (setting [13]) is 0.00928; in [4] (setting [14]), 0.0558; in assay [4] (setting [15]), -0.225. In addition, in assay [6], the fluorescence slope is -0.455 (inactive). Further, the NADPH fluorescence slope in [7] is -1.7e-06 (inactive). In addition, in assay [8], the slope was 0.00502 (inactive). For the same molecule, the result in [9] was inactive.
Take `COC(=O)c1cc(Br)c(=O)n(CCc2ccc(F)cc2)c1`: the cell count in assay [1] was found to be 595. In addition, the inhibition in assay [1] is -7.1% (inactive); in assay [3], 6.1% (inactive); in assay [5], 1.9e-07% (inactive); in [10], -7.76% (inactive); in assay [11] it was 4.86% (inactive); in assay [12], 5.55% (inactive). For the same molecule, in assay [2], the inhibition of aggregation was -4.6% (inactive). Also, the nuclei count in assay [2] is 93.4%; in [3], 151%. Moreover, the z-score in [4] (setting [13]) is -0.681; in assay [4] (setting [14]), 0.872; in assay [4] (setting [15]), 1.23. In addition, the fluorescence slope in assay [6] was -0.324 (inactive). Further, the NADPH fluorescence slope in assay [7] is -5.7e-05 (inactive). In addition, the slope in [8] was 0.00485 (inactive). Moreover, the outcome in assay [9] was “active; no signal in intestine only”.
Regarding `N=c1c[n+](N2CCOCC2)[n-]o1`, the cell count in [1] came to 605. The inhibition was -7.1% (inactive) in [1]; -109% (inactive) in assay [3]; -8.38% (inactive) in [5]; 5.26% (inactive) and -2.73% (inactive) in assay [10]; 19.5% (inactive) in [11]; 43.7% (inactive) in assay [12]. The inhibition of aggregation in assay [2] was 4.6% (inactive). Further, the nuclei count in assay [2] was 86.9%; in assay [3], 139%. The z-score in assay [4] (setting [13]) was 0.144; in assay [4] (setting [14]), -0.44; in assay [4] (setting [15]) it was 0.201. In assay [6], the fluorescence slope was -0.496 (inactive). Moreover, the NADPH fluorescence slope in assay [7] is -5.7e-05 (inactive). In addition, in assay [8], the slope is 0.00445 (inactive). In assay [9], the molecule was called inactive.
For the molecule `Nc1nc(Cl)nc2c1ncn2[C@H]1C[C@H](O)[C@@H](CO)O1`, in assay [1], the cell count is 522 and 557. The inhibition is -10.7% (inactive) and -11.5% (inactive) in assay [1]; -143% (inactive) and -17% (inactive) in assay [3]; 7.39% (inactive) and -2.46% (inactive) in [5]; 18.6% (inactive) and -15.6% (inactive) in assay [10]; 12.3% (inactive) and 18.7% (inactive) in assay [11]; 41.2% (inactive) and 27.6% (inactive) in [12]. The inhibition of aggregation in assay [2] was -36.7% (inactive). The nuclei count in [2] was 10%; in [3] it was 133% and 106%. The z-score is 1.67 and -3.27 in assay [4] (setting [13]); -1.09 and -0.338 in [4] (setting [14]); -0.372 and -0.606 in assay [4] (setting [15]). The fluorescence slope in assay [6] is -0.46 (inactive) and -0.431 (inactive). Also, the NADPH fluorescence slope in [7] was -2e-05 (inactive) and -2.2e-05 (inactive). In addition, the slope in assay [8] is 0.00559 (inactive) and 0.00513 (inactive). For the same molecule, the result in [9] was inactive.
On to `COc1ccc(Nc2nc(Nc3ccc(OC)cc3)nc(-n3[nH]c(=O)c(C)c3C)n2)cc1`, for which the cell count in assay [1] came out at 656. In addition, the inhibition was -10.8% (inactive) in assay [1]; -17.7% (inactive) in assay [3]; 13.9% (inactive) in assay [5]; 2.29% (inactive) in [10]; 22.1% (inactive) in assay [11]; 8.22% (inactive) in assay [12]. For the same molecule, the inhibition of aggregation in assay [2] was 0.5% (inactive). The figures for the nuclei count in assay [2] and in assay [3] were 124% and 122%, respectively. Further, the figures for the z-score in [4] (setting [13]), in [4] (setting [14]) and in assay [4] (setting [15]) were -0.0693, 1.31 and 0.0692, respectively. In addition, the fluorescence slope in assay [6] is -0.474 (inactive). The NADPH fluorescence slope in assay [7] was -5.6e-05 (inactive). The slope in assay [8] was 0.00543 (inactive). Further, the molecule was called inactive in assay [9].
Turning to `OC(CCN1CCCC1)(c1ccccc1)C1CCCCC1` (stereo not given), the cell count in assay [1] is 573. The inhibition is 6.7% (inactive) in [1]; -40.8% (inactive) in [3]; 19.2% (inactive) in assay [5]; 37.7% (inactive) in [10]; 0.492% (inactive) in [11]; -2.26% (inactive) in assay [12]. In assay [2], the inhibition of aggregation is -8.9% (inactive). Besides, the nuclei count in [2] came to 114%; in assay [3], 106%. For the same molecule, the z-score in assay [4] (setting [13]) was 1.31; in assay [4] (setting [14]), -0.388; in assay [4] (setting [15]) it was -1.18. Besides, the fluorescence slope in assay [6] is -0.528 (inactive). Further, the NADPH fluorescence slope in assay [7] is -6.1e-05 (inactive). The slope in assay [8] is 0.00512 (inactive). In assay [9], the result was inactive.
Consider `N#C/C(=C\c1ccc(O)c(O)c1)C(=O)NCCCc1ccccc1`, for which, in [1], the cell count turned out to be 629. Also, the inhibition is 3.7% (inactive) in assay [1]; -94.6% (inactive) in [3]; 16.8% (inactive) in assay [5]; 2.27% (inactive) and -1.78% (inactive) in [10]; -14.9% (inactive) in [11]; -17.2% (inactive) in [12]. In addition, the inhibition of aggregation in [2] was -14.6% (inactive). Besides, the nuclei count was 98.2% in assay [2] and 131% in assay [3]. Further, the z-score in assay [4] (setting [13]) was 1.89; in assay [4] (setting [14]), 0.253; in assay [4] (setting [15]) it was -0.466. In addition, the fluorescence slope in assay [6] was -0.49 (inactive). The NADPH fluorescence slope in assay [7] is -5.4e-05 (inactive). Further, in assay [8], the slope is 0.00485 (inactive). The molecule was classed as inactive in [9].
